# “And” between values parts separate entries of the source, which are not always exact repeats. Equal entries are not always repeated. About 83,000 compounds went through this panel and 20% of them were active in at least one assay; those are over-represented in the sample as a whole.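 48-hour exposure, single concentration, 96-well plates; percent growth endpoint where 0 means no net growth. Active: below 10.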 The source made the active and inactive calls. Where a SMILES comes first, the peptide text is derived from it.
# Tested on: KM12 colon
# Test: NCI-60 one-dose screen, 48 h (100 = growth as untreated, 0 = no growth, -100 = all killed)
# Details: 10 µM unless noted
# Procedure: Growth inhibition of the KM12 human tumor cell line is measured as a screen for anti-cancer activity. Cells are grown in 96 well plates and exposed to the test compound for 48 hours. Compounds are tested at a single concentration, which is 10^-5 M for most compounds. The reported endpoint is percent growth (GI% or GIPRCNT), where numbers from 0 - 100% represent growth inhibition, and numbers from -100% - 0 represent cell death. For example, a value of 40 represents 60% growth inhibition. A value of 0 means no net growth occurred over the course of the experiment. A value of -40 indicates 40% of cells at the beginning of the experiment died by the end of the experiment. A value of -100 means all cells are dead at the end of the experiment.
# NCI-60 Human Tumor Cell Lines Screen was performed using the standard one-dose NCI protocol, which is described in more detail at https://dtp.cancer.gov/discovery_development/nci-60/default.htm.
# Compounds with GIPRCNT values below 10 were considered active. Activity score was based on GIPRCNT using the following formula: […]
# Score is 0 for GIPRCNT values of 100 or above, 50 for GIPRCNT values of 0, and 100 for GIPRCNT values of -100.
row,Structure (SMILES),growth
1,O=C1CSC2=NCCN12,89.8% (inactive) and 123% (inactive)
2,CCCCCCCCCCCCCCCc1ccc(N)c(OC2OC(CO)C(O)C(O)C2O)c1 (stereo not given),100% (inactive)
3,Nc1cc(N)c(N)cc1N,80.1% (inactive)
4,O=CN1CCCCC1,100% (inactive)
5,c1ccc(-c2nc3ccccc3s2)cc1,95.4% (inactive)
6,CC1(C)COC(=S)N1,112% (inactive)
7,CCOC(=O)c1c(C)cc(=O)oc1C,110% (inactive)
8,OC1COC(OCc2ccccc2)C(O)C1O (stereo not given),105% (inactive)
9,CC1CCC2(OC1)OC1CC3C4CC=C5CC(O)CCC5(C)C4CCC3(C)C1C2C (stereo not given),104% (inactive)
10,CC(=O)Nc1ccc(S(N)(=O)=O)cc1,109% (inactive) and 108% (inactive)
11,CC(C)NCC(O)c1ccc(O)c(O)c1 (stereo not given),106% (inactive) and 105% (inactive)
12,COc1ccc2cc1Oc1ccc(cc1)C[C@H]1c3cc(c(OC)cc3CCN1C)Oc1c(OC)c(OC)cc3c1[C@H](C2)N(C)CC3,15.6% (inactive)
13,ClCCOCCOc1ccc(C2CCCCC2)cc1,110% (inactive)
14,Fc1ccc([I+]c2ccc(F)cc2)cc1,54.5% (inactive)
15,O=C1c2c(O)ccc(O)c2C(=O)c2c(NCCNCCO)ccc(NCCNCCO)c21,-11.4% (active) and -25.6% (active)
16,NC(Cc1ccccc1)C(=O)NC(Cc1ccccc1)C(=O)O (stereo not drawn) (H-Phe-Phe-OH; configuration not given here),105% (inactive) and 107% (inactive)
17,N#CC(C#N)N=Nc1cc(Cl)ccc1Cl,103% (inactive)
18,O=c1n(CC2CO2)c(=O)n(CC2CO2)c(=O)n1CC1CO1 (stereo not given),90.3% (inactive)
19,Nc1ncnc2c1ncn2C1OC(COP(=O)(O)O)C(O)C1O (stereo not given),111% (inactive)
20,CC[C@H](CC[C@@H](C)[C@H]1CC[C@H]2[C@@H]3CC=C4C[C@@H](O)CC[C@]4(C)[C@H]3CC[C@]12C)C(C)C,106% (inactive) and 98.6% (inactive)

row,Structure (SMILES),growth
1,CCCCCCCCCCNC(=O)CI,55.3% (inactive)
2,COc1ccc(N/C=C/C2=[N+](C)c3ccccc3C2(C)C)c(OC)c1,103% (inactive)
3,NN1CCOC(c2ccccc2)C1 (stereo not given),101% (inactive)
4,CC(C)(O)C(=O)O,107% (inactive)
5,Nc1ccc2c(O)cc(S(=O)(=O)O)cc2c1,120% (inactive) and 103% (inactive)
6,Cc1cc(-c2ccc(N=Nc3ccc4c(S(=O)(=O)O)cc(S(=O)(=O)O)c(N)c4c3O)c(C)c2)ccc1N=Nc1ccc2c(S(=O)(=O)O)cc(S(=O)(=O)O)c(N)c2c1O,94.7% (inactive)
7,O=c1[nH]cnc2c1ncn2C1OC(CO)C(O)C1O (stereo not given),111% (inactive) and 109% (inactive)
8,CCCCCCCCCCCCCCCCC(C(=O)O)C(O)(CC(=O)O)C(=O)O (stereo not given),105% (inactive) and -34.4% (active)
9,O=C(/C=C/c1ccccc1)c1ccccc1,33.3% (inactive)
10,O=C(Cc1ccccc1)c1ccc(O)c(Cl)c1,51.4% (inactive)
11,CC1=C/C(O)CC(=O)Cc2nc(co2)C(=O)N2CCC=C2C(=O)OC(C(C)C)C(C)/C=C\C(=O)NC/C=C\1 (stereo not given),95.1% (inactive)
12,CN(C)CC1CCCCCC(CN(C)C)C1=O (stereo not given),102% (inactive)
13,Cc1ccc(=O)[nH]n1,103% (inactive) and 101% (inactive)
14,OCC1OC(O)C(O)C(O)C1O (stereo not given),128% (inactive)
15,Cc1cc2ccccc2cn1,106% (inactive) and 108% (inactive)
16,OCCN1CCCCCCC1,110% (inactive)
17,O=C(O)/C=C\C(=O)Nc1cccc2ccccc12,89.8% (inactive) and 106% (inactive)
18,Cl,112% (inactive)
19,CCN(CCNS(C)(=O)=O)c1ccc(N)c(C)c1,103% (inactive)
20,CC1CCC2(C(=O)O)CCC3(C)C(=CCC4C5(C)CCC(O)C(C)(C)C5CCC43C)C2C1C (stereo not given),59.6% (inactive) and 85.7% (inactive)
